From PubChem BioAssay (Tox21) come the findings set out here.

Results filed as inconclusive are left out. Values without a mark were called inactive. Calls follow the shape of the dose curve; as a rule, active = well fitted activation curve with a large enough effect in the signal ratio in the repeat runs (not every such curve was filed as active); inconclusive = weak or mixed curves, or effect the other way; inactive = no such curve, though single readings can be large or run the other way; the % refers to the signal ratio.
% is scaled to controls: 0 for no effect and ±100 for the full control effect.

This assay is described as follows: qHTS assay for small molecule agonists of the antioxidant response element (ARE) signaling pathway (AID 743202). As to conditions: HepG2 ARE-bla reporter, beta-lactamase FRET, 16 h; series mostly up to 73.3 µM; activation: at the top concentration. In short, it runs like this: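 Quantitative high-throughput format in HepG2 cells bearing an integrated ARE-beta-lactamase reporter. Compound exposure lasted 16 h at 37 C, and fluorescence was read 2 h after adding LiveBLAzer B/G substrate at room temperature.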
(In qHTS, concentration-response curves come from the screen itself.)
For `CCC(C)n1c(=O)[nH]c(C)c(Br)c1=O` (centres undefined), the “activation” value is 14.3%.
To `C[N+](C)=CCl` belongs 11.1%; to `CCOP(=S)(OCC)Oc1cc(-c2ccccc2)on1`, 0.361%; to `CCOC(=O)NC(=S)Nc1ccccc1NC(=S)NC(=O)OCC`, -12.1%.
To `O=NN1CCN(N=O)CC1` belongs -6.07%; to `COc1cc(OC)nc(Sc2cccc(Cl)c2C(=O)O)n1`, -2.69%.
Under `CCCCCCBr` stands 0.336% [at 94.8 µM]; under `CNC(=O)Oc1ccccc1C1OCCO1`, -0.182%; under `CC(Cl)(Cl)[N+](=O)[O-]`, -7.44%.
Take `CC1=NNC(=O)N(/N=C/c2cccnc2)C1`: the “activation” value was -1.38%.
To `N#CC(CCc1ccc(Cl)cc1)(Cn1cncn1)c1ccccc1` (centres undefined) belongs 5.37%; to `Nc1cnn(-c2ccccc2)c(=O)c1Cl`, -0.324%.
To `CCCCOP(=O)(O)OCCCC` belongs -5.19%; to `COP(N)(=S)Oc1ccccc1C(=O)OC(C)C` (centres undefined), 15.8%.
